Results: PubChem BioAssay (Tox21)
Records with an inconclusive call do not appear. Activity calls are given as the source filed them. The call rests on the fitted dose curve; in most records, active means well fitted cell-killing curve with a large enough effect in the repeat runs; inconclusive means weak or mixed curves, or effect the other way; inactive means flat fitted curve, though single readings scatter.
On the % scale 0 is the no-effect control and ±100 the full control effect; potency means the concentration at half of the fitted maximal effect.

Experiment: cAMP Responsive Elements (CRE) small molecule antagonists, cell-based qHTS assay: qHTS cell viability counter screen (AID 2060913); further: nearly all actives have a fitted effect of over 40% in size
Conditions: CRE-bla HEK293T viability, CellTiter-Glo luminescence, 5 h; series mostly up to 92.4 µM; viability change, negative = cytotoxic: at the top concentration
Outline: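 Cytotoxicity read in the same wells as the CRE-bla HEK293T antagonist assay: after 3 h compound with 0.25 uM NKH477 final and 2 h beta-lactamase substrate, CellTiter-Glo luminescence measured.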
In the case of `N#CC(c1ccccc1)c1ccccc1`, the Potency is reported as “inactive”. For `O=C(N/N=C/c1ccc([N+](=O)[O-])o1)c1cc([N+](=O)[O-])cc([N+](=O)[O-])c1O`, the “viability change, negative = cytotoxic” value was 6.95% [at 42.5 µM] (inactive). With `CCCCON=O` the “viability change, negative = cytotoxic” value was -11.2% (inactive). For `Clc1ccc(CCC(Cn2ccnc2)Sc2c(Cl)cccc2Cl)cc1` (stereo not given), the “viability change, negative = cytotoxic” value was -13.5% [at 42.5 µM] (inactive). For `ClCCCCl`, the “viability change, negative = cytotoxic” value was -4.14% (inactive). For `CC(=O)[O-].CC(=O)[O-].[Co+2]`, the “viability change, negative = cytotoxic” value was 9% (inactive). With `CC(C)[N+](=O)[O-]` the “viability change, negative = cytotoxic” value was 8.99% (inactive). With `c1ccc2nc(N3CCNCC3)ccc2c1` the “viability change, negative = cytotoxic” value was 6.84% [at 42.5 µM] (inactive). For `COc1cc(CC#N)cc(OC)c1OC`, the “viability change, negative = cytotoxic” value was -0.238% [at 42.5 µM] (inactive). With `N#CC(Br)Br` the Potency was “inactive”. For `O=S1OCC2C(CO1)C1(Cl)C(Cl)=C(Cl)C2(Cl)C1(Cl)Cl` (stereo not given), the Potency was 61.1 µM (active). For `CNC(=O)O/N=C(\C)C(C)S(C)(=O)=O` (stereo not given), the “viability change, negative = cytotoxic” value was -13.7% [at 872 µM] (inactive). For `CNCC(O)c1ccc(O)cc1` (stereo not given), the Potency was “inactive”. In the case of `CCC[CH2][Sn]([CH2]CCC)([CH2]CCC)[CH2]CCC`, the “viability change, negative = cytotoxic” value is reported as -26% (inactive). For `Nc1ncn[nH]1`, the “viability change, negative = cytotoxic” value was 2.62% (inactive). In the case of `O=C1c2ccccc2C(=O)C1C(=O)C(c1ccccc1)c1ccc(Cl)cc1` (stereo not given), the “viability change, negative = cytotoxic” value is reported as -15% (inactive). In the case of `CCCCCCCCCC[N+](C)(C)CCCCCCCCCC`, the Potency is reported as 30.6 µM (active). With `NC(=O)c1cc([N+](=O)[O-])cc([N+](=O)[O-])c1` the “viability change, negative = cytotoxic” value was 0.273% [at 42.5 µM] (inactive). For `COC(=O)c1sccc1S(=O)(=O)NC(=O)Nc1nc(C)nc(OC)n1`, the Potency was “inactive”. With `Oc1ccc2c3c1O[C@H]1[C@@H](O)C=C[C@H]4[C@@H](C2)NCC[C@@]341` the “viability change, negative = cytotoxic” value was -2.4% (inactive). For `CCCCCCCCCCCCCCCCCC(=O)O`, the Potency was “inactive”. For `CNC(=O)CSP(=O)(OC)OC`, the “viability change, negative = cytotoxic” value was -4.71% (inactive). For `COc1cc2c(cc1OC)[C@@]13CCN4CC5=CCO[C@H]6CC(=O)N2[C@H]1[C@H]6[C@H]5C[C@H]43`, the “viability change, negative = cytotoxic” value was 7.03% (inactive). With `Cc1cccc(C)c1NC1=NCCCS1` the “viability change, negative = cytotoxic” value was -1.78% [at 42.5 µM] (inactive). With `C1CCC(NC2CCCCC2)CC1` the Potency was “inactive”. For `Oc1c(Cl)c(Cl)cc(Cl)c1Cl`, the “viability change, negative = cytotoxic” value was -20.5% (inactive). For `O.O.O.O.O.O.O.O=S(=O)([O-])[O-].[Co+2]`, the “viability change, negative = cytotoxic” value was 15.2% (inactive). For `CCOC(=O)NC(=S)Nc1ccccc1NC(=S)NC(=O)OCC`, the “viability change, negative = cytotoxic” value was -2.68% (inactive). With `Cc1nc(N(C)C)nc(OC(=O)N(C)C)c1C` the “viability change, negative = cytotoxic” value was 6.62% (inactive). For `CCOC(=O)[C@]1(c2ccccc2)Oc2ccccc2[C@@H]1N`, the “viability change, negative = cytotoxic” value was -13.3% (inactive). For `OC(c1ccc(F)cc1)(c1cncnc1)c1ccccc1Cl` (stereo not given), the “viability change, negative = cytotoxic” value was 2.2% (inactive). With `CCN` the “viability change, negative = cytotoxic” value was 2.59% (inactive). In the case of `CN1COCN(Cc2cnc(Cl)s2)/C1=N\[N+](=O)[O-]`, the “viability change, negative = cytotoxic” value is reported as -3.06% (inactive). For `Nc1ccc(Sc2ccc(N)cc2)cc1`, the “viability change, negative = cytotoxic” value was 4.2% (inactive). With `CC1(C)CC/C(=C/c2ccc(Cl)cc2)C1(O)Cn1cncn1` (stereo not given) the “viability change, negative = cytotoxic” value was 0.26% (inactive). In the case of `COP(=S)(OC)Oc1ccc([N+](=O)[O-])cc1Cl`, the “viability change, negative = cytotoxic” value is reported as -10.6% (inactive). With `NC(=O)CS(=O)C(c1ccccc1)c1ccccc1` (stereo not given) the “viability change, negative = cytotoxic” value was -0.348% [at 42.5 µM] (inactive). For `CNC(=O)Oc1cc(C)c(N(C)C)c(C)c1`, the “viability change, negative = cytotoxic” value was 2.06% (inactive). With `N#Cc1ccc(Cl)cc1` the “viability change, negative = cytotoxic” value was 5.88% (inactive). In the case of `CCC1COC(Cn2cncn2)(c2ccc(Cl)cc2Cl)O1` (stereo not given), the “viability change, negative = cytotoxic” value is reported as -15% (inactive).
